Here are results for 104 molecules from PubChem BioAssay AID2289 (National Center for Advancing Translational Sciences (NCATS), 2010).

SMILES strings stand for the structures. Several values for one entry are separate records, joined by “and”; a condition that tells them apart may be missing. Equal entries are not always repeated. The whole screen tested about 340,000 compounds, of which about 3,300 (0.97%) were called active. Inconclusive results (about 9%) are left out. The call rests on the fitted dose curve; in most records, active means well fitted inhibition curve with a large enough effect; inconclusive means small, poorly fitted or top-dose-only effect, or effect the other way; inactive means flat fitted curve, though single readings scatter. Some of the results follow.
Potency means the concentration at half of the fitted maximal effect.

This assay is described as follows: qHTS Assay for Modulators of miRNAs and/or Inhibitors of miR-21. Further: nearly all actives have a fitted effect of over 55% in size. Conditions: HeLa miR-21-FLuc reporter, luciferase luminescence, 48 h; actives lower the signal. In short, it runs like this:
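Luminescence from a firefly luciferase reporter carrying a miR-21 binding site downstream, stably expressed under a CMV promoter in HeLa cells that make miR-21 endogenously, reports miRNA modulation after 48 h compound exposure up to approximately 40uM final.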
On the technique in general: Quantitative high-throughput screening tests each substance at several concentrations.
In the case of `O=C(O)c1cccc(N/N=C/c2cccs2)c1`, the Potency was 0.0826 µM (active).
With `N#Cc1ccccc1CSc1nnc(-c2ccc(Br)cc2)o1` the figure was 0.414 µM (active).
The value for `Cc1cccc(C)c1NC(=O)c1c[nH]c2ccccc12` was 3.69 µM (active).
With `CCOc1ccc(N2Nc3n[nH]c(N)c3N2)cc1` the figure was 16.5 µM (active).
With `COc1ccc(CNC(=S)N/N=C(/C)c2ccccc2)cc1`, the Potency was 11.7 µM (active).
Take `CCN(Cc1ccccc1)c1ccc(N=Nc2nn(C)c(C)c2[N+](=O)[O-])cc1`: the Potency is 18.5 µM (active).
Consider `NC(=O)c1sc2nc(-c3cccs3)ccc2c1N`, for which the Potency is 13.1 µM (active).
With `Cc1ccc2nc(CNC(=O)c3ccccc3)[nH]c2c1` the figure was 6.56 µM (active); with `Nc1ccc(-c2nnc(-c3ccc(N)cc3)o2)cc1`, 3.29 µM (active); with `CC(C)C(=O)Nc1nc2c(s1)CC(C(C)(C)C)CC2` (centres undefined), 2.07 µM (active).
Turning to `Cc1cc(C)n2nc(SCCOc3ccccc3)nc2n1`, the Potency is 7.36 µM (active).
`O=C(CSc1ccccc1)Nc1ccc2c(c1)OCO2`: the Potency was 13.1 µM (active).
As to `CCOC(=O)c1cnc(SCCc2ccccc2)nc1N`, the Potency is 1.65 µM (active).
The value for `CCOC(=O)c1cnc2c(-c3ccccc3)cnn2c1C` was 0.927 µM (active); that for `O=C(NC(=S)Nc1ccccn1)c1ccco1` was 3.69 µM (active); that for `CCN(CC)C(=O)CCCOc1ccc(Cl)cc1Cl` was 14.7 µM (active).
The value for `N/C(=N\O)c1ccc(N2CCN(c3ncccc3C(F)(F)F)CC2)nc1` was 4.65 µM (active); that for `Oc1ccc(-c2csc(Nc3ccccn3)n2)cc1O` was 2.61 µM (active); that for `O=C1NCC2=C1C(c1ccccc1)Nc1ccccc1N2` (centres undefined) was 14.7 µM (active).
For the molecule `CC1=C(c2ccc(C)cc2)[N+](=O)C(C)(C)N1[O-]`, the Potency is 3.69 µM (active).
In the case of `COCCN1CCN(C(=O)c2cc(COc3cc(C)ccc3C)on2)CC1`, the Potency is 11.7 µM (active).
Turning to `Cc1ccc(NC(=O)c2cc3ccccc3oc2=N)cc1`, the Potency is 0.0736 µM (active).
Turning to `NC(=O)c1ccsc1NC(=O)c1coc2ccccc2c1=O`, the Potency is 1.17 µM (active).
With `O=C(O)c1ccc(N/N=C/c2ccc(-c3ccc(Cl)cc3Cl)o2)cc1` the figure was 18.5 µM (active); with `CCCC(=O)Nc1ccc2c(c1)Cc1ccccc1-2`, 1.85 µM (active).
For `O=C1/C(=C/c2cccs2)CCC/C1=C\c1cccs1`, the Potency is 1.65 µM (active).
With `COc1ccc(C(=O)NCCc2c[nH]c3ccccc23)cc1` the figure was 3.29 µM (active).
With `CC1=NN(C(N)=S)C(=O)C1N=Nc1cccc(Cl)c1` (centres undefined) the figure was 7.36 µM (active); with `O=C(CSc1ccc(-c2ccccc2)nn1)c1cccs1`, 7.36 µM (active); with `N/C(=N\C(=S)Nc1ccccc1)c1ccccc1`, 0.927 µM (active).
On to `CC1=NN(C(N)=S)C(=O)C1N=Nc1ccc(C)c(Br)c1` (centres undefined), for which the Potency was 1.47 µM (active).
The value for `Clc1ccc(CSc2nnc3ccccn23)c(Cl)c1` was 16.5 µM (active).
With `Cc1ccc2c(CSc3nnc4ccccn34)cc(=O)oc2c1C` the figure was 13.1 µM (active); with `COc1ccc(NC(=O)c2cc3ccccc3o2)c(OC)c1`, 0.585 µM (active).
With `CCNc1nc(N)nc(Oc2ccc(C(=O)OC)cc2)n1` the figure was 8.26 µM (active).
Consider `Cc1csc(Nc2ccc(Cl)cc2)n1`, for which the Potency was 10.4 µM (active).
With `CCOc1cc(/C=N/O)ccc1OCc1ccccc1F` the figure was 16.5 µM (active).
The value for `COc1ccc(Cl)cc1-c1nc(-c2ccc(NC(=O)c3cccs3)cc2)no1` was 7.36 µM (active); that for `COc1cccc(/C(C)=N/Nc2ncc(Cl)cc2Cl)c1` was 16.5 µM (active).
The value for `O=C(CC1CS(=O)(=O)CC1CC(=O)Nc1ccc2c(c1)OCCO2)Nc1ccc2c(c1)OCCO2` (centres undefined) was 7.36 µM (active).
Turning to `c1cnc2c(SCc3ccc(-c4nnco4)cc3)cccc2c1`, the Potency is 13.1 µM (active).
With `Cc1nc(-c2ccc3c(c2)CCC(=O)N3)cs1` the figure was 14.7 µM (active).
`CCOC(=O)CSc1nc2cc3c(cc2cc1C#N)OCO3`: the Potency is 1.04 µM (active).
The value for `COc1ccc(/C(N)=N/OC(=O)C2CCCCC2)cc1` was 4.65 µM (active); that for `CCOc1ccc(/C=C/C2=NNC(=O)CC2)cc1` was 5.85 µM (active).
The value for `Cc1cccc(NC(=O)c2ccc(OC3CSC3)cc2)c1` was 2.93 µM (active); that for `O=C(NCc1ccco1)c1cc(-c2ccccc2)on1` was 7.36 µM (active); that for `CCCCC(=O)Nc1ccc2c(c1)oc1ccccc12` was 2.33 µM (active).
With `C/C(=N\NC(=O)c1cccs1)C(C)(C)C` the figure was 4.65 µM (active).
Turning to `COc1cccc2oc3cc(C#Cc4ccccn4)ccc3c(=O)c12`, the Potency was 2.93 µM (active).
The value for `COc1cc(C=O)ccc1OCc1cccc(Br)c1` was 14.7 µM (active); that for `CCOC(=O)c1cnc(SCc2ccc(C)cc2)nc1N` was 7.94 µM (active); that for `O=C(Nc1ccc2c(c1)OCCO2)C1CC1c1ccccc1` (centres undefined) was 7.36 µM (active).
With `c1ccc(-c2cnc(-c3cccnc3)o2)cc1` the figure was 13.1 µM (active); with `CCCCCC(=O)Nc1ccc2ccccc2c1`, 4.65 µM (active); with `O=C(CSc1ccc(-c2ccccc2)nn1)c1ccccc1`, 16.5 µM (active).
With `Cc1cccc(-c2nsc(SCC(=O)Nc3ccc4c(c3)OCO4)n2)c1` the figure was 13.1 µM (active); with `O=C(OC1CCCCC1)c1cc2ccccc2oc1=O`, 16.5 µM (active).
For `O=c1cc(CNc2ccc(Br)cc2)nc2sccn12`, the Potency was 18.5 µM (active).
With `O=C(C[n+]1cn(C(F)F)c2ccccc21)c1ccc(OC(F)F)cc1` the figure was 5.85 µM (active).
In the case of `C=C(C)C1Cc2cc3ccc(=O)oc3cc2O1` (centres undefined), the Potency is 16.5 µM (active).
The value for `CN(C)c1ccc(-c2nnc(-c3cccnc3)o2)cc1` was 1.31 µM (active); that for `COc1ccc(N=Nc2ccc3ccccc3c2)c(O)c1` was 0.233 µM (active); that for `O=C(CSc1nc(-c2ccc(F)cc2)cs1)N1CCOCC1` was 6.56 µM (active).
As to `O=C(NNC(=S)Nc1ccccc1Cl)c1ccccc1Br`, the Potency is 0.927 µM (active).
The value for `O=C(Nc1ccccc1Br)c1cc(=O)c2ccccc2o1` was 2.07 µM (active); that for `Cc1c(C(=O)N2C[C@@H](C)O[C@@H](C)C2)oc2c(F)cccc12` was 13.1 µM (active); that for `O=C(Nc1ccc2oc(-c3ccc4ccccc4c3)nc2c1)c1cc(Br)ccc1Cl` was 16.5 µM (active).
Regarding `CCCn1nnc(NC(=O)c2ccc3ccccc3c2)n1`, the Potency is 4.14 µM (active).
With `O=C(O)c1ccc(N/N=C/c2ccc(-c3cccc(Cl)c3)o2)cc1` the figure was 0.927 µM (active); with `COc1ccc(OCc2cc(C(=O)N3CCSCC3)no2)c(Cl)c1`, 4.65 µM (active); with `Cc1cccc(Nc2nc(-c3ccc(O)c(O)c3)cs2)n1`, 8.26 µM (active).
On to `COc1ccc(CN(C(=O)c2cc3ccccc3oc2=O)C2CCS(=O)(=O)C2)cc1OC` (centres undefined), for which the Potency is 5.85 µM (active) and 13.1 µM (active).
For the molecule `CN(CC(=O)NCCc1ccccc1)Cc1ccco1`, the Potency was 14.7 µM (active).
Consider `COc1ccccc1CCCNC(=O)C1CCC(=O)N(Cc2ccccc2F)C1` (centres undefined), for which the Potency was 14.7 µM (active).
With `Cc1ccc(-c2nn(-c3ccccc3)cc2CO)o1` the figure was 1.47 µM (active); with `CCOC(=O)Cc1c(C)nc2c(-c3ccccc3)cnn2c1C`, 16.5 µM (active).
The value for `COc1ccc(-c2noc(CSc3ccccc3)n2)cc1OC` was 11.7 µM (active); that for `Cc1ccccc1Nc1nnc(SCC(=O)NC(=O)Nc2ccc3c(c2)OCCO3)s1` was 10.4 µM (active); that for `COc1ccc2oc(=O)c(C(=O)N3CCN(c4ccccc4C)CC3)cc2c1` was 2.07 µM (active).
With `Cc1cc(SCC(=O)c2ccccc2)nc(=O)[nH]1` the figure was 4.14 µM (active); with `CC(=O)NCCC(=O)Nc1nc2ccc(Oc3ccccc3)cc2s1`, 1.65 µM (active); with `CN1CCC(Oc2ccc(Sc3ccccc3)cc2)CC1`, 5.21 µM (active).
For `Cc1cc(N)n2ncc(-c3ccccc3)c2n1`, the Potency is 3.29 µM (active).
With `Nc1nc2c(-c3ccc(Br)cc3)nnn2c2ccccc12` the figure was 0.261 µM (active).
The value for `Cc1nc(N)sc1-c1csc(Nc2ncccn2)n1` was 2.93 µM (active); that for `Cc1nn(-c2ccc3ccccc3c2)c(=O)c2ccccc12` was 2.93 µM (active).
With `CCc1cc(C(=O)Nc2ccc(C)cc2Br)cs1` the figure was 1.04 µM (active); with `COc1ccc(-c2csc(N=C(N)N)n2)cc1`, 8.26 µM (active); with `CCOc1ccc(C2=NNC(c3cccs3)=Nc3ccc(OC)cc32)cc1OCC`, 18.5 µM (active).
Regarding `COc1ccc(N=Nc2ccc(N)nc2N)cc1`, the Potency was 2.61 µM (active).
The value for `Cc1ccc(SCc2cc(=O)n3ccsc3n2)c(C)c1` was 9.27 µM (active); that for `COc1ccccc1NC(=O)c1cc2ccccc2o1` was 2.93 µM (active).
Consider `Cc1ccc2oc(=O)c(/C=C(\O)c3cccs3)nc2c1`, for which the Potency is 4.65 µM (active).
The value for `CC(C)Oc1cccc(C(=O)NC(=S)Nc2cccnc2)c1` was 13.1 µM (active).
With `Cc1ccc(Nc2nc(C3CC3)cs2)cc1` the figure was 1.65 µM (active).
In the case of `BrCCOCCOc1ccc2ccccc2c1`, the Potency was 18.5 µM (active).
With `O=c1cc(-c2ccc3c(c2)OCCO3)oc2ccc(Cl)cc12` the figure was 0.185 µM (active).
With `Cc1c(C(=O)NC2CCOC2)oc2c(F)cccc12` (centres undefined) the figure was 5.85 µM (active).
With `CCNC(=O)CCCOc1ccc(Cl)cc1Cl` the figure was 16.5 µM (active).
`O=C(NN/C(=N/S(=O)(=O)c1ccc(Cl)cc1)c1ccccc1)c1cccc(Cl)c1`: the Potency was 2.07 µM (active).
The value for `Cc1ccc(Nc2nc(-c3ccc(O)c(O)c3)cs2)nc1` was 8.26 µM (active); that for `CC(=O)Oc1ccc(-c2csc(Nc3cccc(C)n3)n2)cc1` was 1.47 µM (active).
The value for `Cc1c(C(=O)NNC(=S)Nc2cccc(Cl)c2)nnn1-c1ccccc1` was 16.5 µM (active).
